# Values joined by “and” are separate entries in the source; they are usually repeats but may differ in a detail not shown here. Equal entries are not always repeated. Records with an inconclusive call do not appear. Active and inactive are the calls of the source. Unless noted, calls come from the whole dose curve; as a rule, active = well fitted curve in the direction sought with a large enough effect; inconclusive = small, poorly fitted or top-dose-only effect, or another doubt; inactive = no such curve, though single readings can be large; an effect the other way counts as inactive or inconclusive.
# How the values were obtained:
# [1] = qHTS Assay for Lipid Storage Modulators (AID 1519; calls by dose curve; for activity change, negative = inhibition: % is set by controls: 0 for no effect and ±100 for the full control effect); settings: Drosophila S3 cells, BODIPY lipid droplet/cell ratio, laser cytometry, cells loaded with oleic acid; for activity change, negative = inhibition: at 57.5 µM (top of the series)
# Procedure, shortened: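 Cells seeded at 5,000 per well were treated with compounds over a concentration series and loaded with oleic acid (400 uM, as added). Lipid droplet fluorescence (488 nm excitation, 500-530 nm channel) was read by laser-scanning cytometry and normalized to 20 uM Triacsin C.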
# [2] = Cell Viability - LYMP2-025 (AID 976); settings: LYMP2-025 lymphoblastoid cell viability; series mostly up to 92.2 µM;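 note: plate controls were DMSO only for no effect and tetraoctylammonium bromide control for full effect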
# Procedure, shortened: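 Luminescent ATP readout after 24 hr treatment of a human lymphoblastoid line (LYMP2-025, 2500 cells/well, 37 C). Reagent developed 30 min at room temperature; AC50 fitted with the Hill equation.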
# [3] = Cell Viability - LYMP2-002 (AID 977); settings: LYMP2-002 lymphoblastoid cell viability, qHTS; series mostly up to 92.2 µM;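 note: compound exposure lasted 24 h at 37 °C; plate controls were DMSO only for no effect and 92 µM tetraoctylammonium bromide for full effect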
# Procedure, shortened: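 Human lymphoblastoid cells, 2500/well, complete medium; 5 h 37 C settle; compound 24 h 37 C; CellTiter-Glo, 30 min RT; luminescence. Decrease in ATP = cytotoxicity; AC50 via Hill equation.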
# [4] = Cell Viability - LYMP2-006 (AID 978); settings: LYMP2-006 lymphoblastoid cell viability, qHTS; series mostly up to 92.2 µM; note: % is set by controls: 0 for no effect and ±100 for the full control effect; nearly all actives have a fitted effect of over 60% in size
# Procedure, shortened: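 Cells are seeded at 2500 per well and rested 5 hr at 37 C. Compounds are added across a concentration series for 24 hr at 37 C, after which ATP is quantified by luciferase luminescence.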
# [5] = Cell Viability - LYMP2-007 (AID 979); settings: LYMP2-007 lymphoblastoid cell viability; series mostly up to 92.2 µM;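 note: cells exposed to compound for 24 h before reading; 0% = DMSO only and the negative end = 92 µM tetraoctylammonium bromide; nearly all actives have a fitted effect of over 60% in size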
# Procedure, shortened: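 Measured via luciferase-based ATP quantitation: lymphoblastoid cells, 24 hr compound exposure at 37 C, AC50 from Hill fits.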
# [6] = Cell Viability - LYMP2-008 (AID 980); settings: LYMP2-008 lymphoblastoid cell viability, qHTS; series mostly up to 92.2 µM; note: % is set by controls: 0 for no effect and ±100 for the full control effect; nearly all actives have a fitted effect of over 60% in size
# Procedure, shortened: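 Measured: ATP-dependent luminescence, proportional to viable cell number, in human lymphoblastoid cells treated 24 hr with compound in complete culture medium. Values are AC50s from Hill-equation modelling of qHTS titrations.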
# [7] = Cell Viability - LYMP2-010 (AID 981); settings: LYMP2-010 lymphoblastoid cell viability, qHTS; series mostly up to 92.2 µM; note: % is set by controls: 0 for no effect and ±100 for the full control effect; nearly all actives have a fitted effect of over 55% in size
# Procedure, shortened: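 This 24 hr viability screen uses LYMP2-010 lymphoblastoid cells, quantifies ATP via luciferase luminescence, and derives AC50 from Hill fits of qHTS concentration-response data.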
# [8] = Cell Viability - LYMP2-016 (AID 984); settings: LYMP2-016 lymphoblastoid cell viability, qHTS; series mostly up to 92.2 µM; note: % is set by controls: 0 for no effect and ±100 for the full control effect; nearly all actives have a fitted effect of over 55% in size
# Procedure, shortened: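 Cells were seeded at 2500 per well and rested 5 hr before a 24 hr compound exposure at 37 C. Viability was then gauged as cellular ATP by luciferase luminescence, with AC50 values fitted to the Hill equation.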
# [9] = Cell Viability - LYMP2-018 (AID 985); settings: LYMP2-018 lymphoblastoid cells, viability (qHTS); series mostly up to 92.2 µM;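 note: plate controls were DMSO only for no effect and tetraoctylammonium bromide at 92 µM for full effect; nearly all actives have a fitted effect of over 50% in size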
# Procedure, shortened: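 In this qHTS viability assay, cells are treated for 24 hr and cellular ATP is quantified by luciferase-based luminescence, with tetraoctylammonium bromide as positive control.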
# [10] = Cell Viability - LYMP2-024 (AID 988); settings: LYMP2-024 lymphoblastoid cell viability; series mostly up to 92.2 µM;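 note: plate controls were DMSO only for no effect and 92 µM tetraoctylammonium bromide for full effect; nearly all actives have a fitted effect of over 60% in size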
# Procedure, shortened: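 Cells at 2500 per well received compound for 24 hr after a 5 hr settling period. Viability was scored by CellTiter-Glo luminescence, with AC50 from Hill fits.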
# [11] = Cell Viability - LYMP2-026 (AID 989); settings: LYMP2-026 lymphoblastoid cell viability, qHTS; series mostly up to 92.2 µM; note: % is set by controls: 0 for no effect and ±100 for the full control effect; nearly all actives have a fitted effect of over 50% in size
# Procedure, shortened: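 Acute toxicity screen in complete culture medium, with 24 hr compound exposure at 37 C. Viability read as cellular ATP via luciferase reaction, with tetraoctylammonium bromide (6.4pM to 92 uM) as positive control.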
# [12] = Cell Viability - LYMP1-002 - Assay at 24 hr (AID 993); settings: LYMP1-002 lymphoblastoid cells viability; series mostly up to 92.2 µM; note: % is set by controls: 0 for no effect and ±100 for the full control effect
# Procedure, shortened: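 Viability was judged from intracellular ATP using a luciferase read-out, following a 24-hour compound incubation at 37 C of lymphoblastoid cells seeded at 2500 per well. Concentration-response data were fitted to the Hill equation for AC50.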
# [13] = Cell Viability - LYMP1-002 - Assay at 40 hr (AID 994); settings: LYMP1-002 lymphoblastoid cell viability; series mostly up to 92.2 µM
# Procedure, shortened: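 Concentration-dependent ATP loss after 40 hr treatment at 37 C defined toxicity; AC50 values were obtained by fitting the standard Hill equation.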
# [14] = Cell Viability - LYMP2-012 (AID 982); settings: LYMP2-012 lymphoblastoid cell viability qHTS; series mostly up to 92.2 µM;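 note: cellular ATP by luciferase luminescence where a drop means cytotoxicity; cells exposed to compound for one day before reading; 0% = DMSO only and full loss = 92 µM tetraoctylammonium bromide; nearly all actives have a fitted effect of over 55% in size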
# Excerpt: NIH Chemical Genomics Center [NCGC]
# NIH Molecular Libraries Screening Centers Network [MLSCN]
# National Institutes of Environmental Health Sciences [NIEHS]
# National Toxicology Program [NTP]
# We have developed a 1536-well cell-based assay for quantitative high throughput screening (qHTS) against a number of cell lines to determine in vitro cytotoxicity of small molecules. This particular assay uses a human lymphoblastoid cell line (LYMP2-012) purchased from Coriell Institute for Medical Research.
# NCGC Assay Protocol Summary:
# The CellTiter-Glo luminescent cell viability assay (Promega) is a homogeneous method to measure the number of viable cells in culture. The end point readout of this assay is based on quantitation of intracellular ATP, an indicator of metabolic activity, using the luciferase reaction. Luciferase catalyzes the oxidation of beetle Luciferin to oxyluciferin and light in the presence of ATP. The luminescent signal is proportional to amount of ATP present.
# Using the CellTiter-Glo luminescent cell viability assay, the amount of cellular ATP was measured in the lymphoblastoid cell line with complete culture medium following compound treatment for 24 hours. The assay was performed in opaque white Kalypsys 1536-well plates. In the screen, tetraoctylammonium bromide was used as positive control. Library compounds were measured for their ability to cause acute toxicity in the cell line, as reflected by a decrease in intracellular ATP levels, in a concentration-dependent manner. […] AC50 values were determined from concentration-response data modeled with the standard Hill equation.
# qHTS protocol for CellTiter Glo lymphoblastoid cellular assay
# [Step] [Parameter] [Value] [Description]
# 1. Reagent; 5 uL; 2500 lymphoblastoid cells/well
# 2. Time; 5 hr; 37 C incubation
# 4. Controls; 23 nL; Tetraoctylammonium bromide 6.4pM to 92 uM
# 5. Time; 24 hr; 37 C incubation
# 6. Reagent; 5 uL; CellTiter Glo reagent
# 7. Time; 30 min; Room Temperature
# 8. Detection; Luminescence; Viewlux plate reader
# Keywords: cell viability, cytotoxicity, lymphoblastoid cell line, luminescence, NTPHTS, NTPHTS_NCGC, NIEHS, DSSTox, MLSMR, MLSCN, NIH Roadmap, qHTS, NCGC
# [15] = Cell Viability - LYMP2-014 (AID 983); settings: LYMP2-014 lymphoblastoid cells, viability qHTS; series mostly up to 92.2 µM;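 note: plate controls were DMSO only for no effect and 92 µM tetraoctylammonium bromide for full effect; nearly all actives have a fitted effect of over 50% in size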
# Procedure, shortened: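 Quantitative HTS in lymphoblastoid cells: 24 hr compound exposure, then CellTiter-Glo ATP luminescence. Positive control was tetraoctylammonium bromide, 6.4pM to 92 uM.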
# [16] = Cell Viability - LYMP2-020 (AID 986); settings: series mostly up to 92.2 µM;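 note: plate controls were DMSO only for no effect and tetraoctylammonium bromide at 92 µM for full effect; nearly all actives have a fitted effect of over 55% in size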
# Procedure, shortened: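 Cells at 2500 per well receive a 24 hr compound exposure at 37 C. Viability is measured as ATP-dependent luciferase luminescence, with AC50 modeled from qHTS concentration-response curves.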
# [17] = Cell Viability - LYMP2-022 (AID 987); settings: LYMP2-022 lymphoblastoid cell viability; series mostly up to 92.2 µM
# Procedure, shortened: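 In this qHTS cytotoxicity screen, compound titrations were incubated 24 hr at 37 C with human lymphoblastoid cells in complete medium. Luciferase-based ATP luminescence provided the viability signal.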
# [18] = target: Alpha-galactosidase A (Homo sapiens) (UniProt P06280); experiment: Counterscreen for Glucocerebrosidase Inhibitors: qHTS Assay for Human alpha-Galactosidase at pH 4.5 (AID 992); settings: purified enzyme, fluorogenic substrate; series mostly up to 76.9 µM; note: 0% is about no effect
# Chain of Alpha-galactosidase A (Homo sapiens) (P06280 whole entry, looked up): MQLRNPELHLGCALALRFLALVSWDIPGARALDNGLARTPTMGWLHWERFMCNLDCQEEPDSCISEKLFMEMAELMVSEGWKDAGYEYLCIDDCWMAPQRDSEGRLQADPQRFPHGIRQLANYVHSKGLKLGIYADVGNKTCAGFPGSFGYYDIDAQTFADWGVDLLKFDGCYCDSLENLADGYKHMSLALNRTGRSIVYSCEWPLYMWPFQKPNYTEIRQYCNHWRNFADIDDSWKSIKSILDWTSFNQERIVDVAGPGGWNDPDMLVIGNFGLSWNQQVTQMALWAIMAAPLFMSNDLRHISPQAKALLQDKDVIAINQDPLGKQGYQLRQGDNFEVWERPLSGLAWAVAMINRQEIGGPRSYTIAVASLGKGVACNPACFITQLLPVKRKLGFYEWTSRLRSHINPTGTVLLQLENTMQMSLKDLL
# Procedure, shortened: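 Citrate buffer pH 4.5, Tween-20 0.005%. Enzyme 2 nM, substrate 80 uM, 20 min RT. Stop pH 10. Fluorescence Ex 365/Em 440. AC50 by Hill fit.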
# [19] = target: alpha-glucosidase (Oryza sativa, rice) (UniProt Q653V4); experiment: Counterscreen for Glucocerebrosidase Inhibitors: qHTS Assay for Rice alpha-Glucosidase at pH 5.0 (AID 997); settings: rice alpha-glucosidase enzyme activity; series mostly up to 76.9 µM;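 note: 0% = full activity with enzyme and -100% = basal without enzyme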
# Procedure, shortened: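 Endpoint fluorogenic assay at pH 5.0: compounds (0.7 nM to 77 uM) titrated against 4 nM rice enzyme and 400 uM 4-MU-alpha-glucoside for 20 min at room temperature; NaOH/glycine stop, read ex 365/em 440 nm, Hill-fitted AC50.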
# [20] = Validation of Assay for Modulators of Lamin A Splicing (AID 1459; active = well fitted curve in the direction sought with a large enough effect in the signal ratio; the % refers to the signal ratio;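 note: cells exposed to compound for two days before reading; 0% is about no effect; ratio rise marks activators and ratio drop marks inhibitors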); settings: Lamin A splicing dual RFP/GFP fluorescence reporter; series mostly up to 9.22 µM
# Procedure, shortened: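 HeLa S3 lamin A-EGFP/DsRed2 stable clone, 600 cells/well, Opti-MEM 2% FBS; compounds by pin tool; 48 hrs, 37 °C/5% CO2; Acumen 488 nm scan, objects 10-100 um; GFP/RFP intensity ratio.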
# [21] = measured here: cell count channel max response
# [22] = measured here: lipid channel max response
compound,measurement,setting,value
C1CNCCN1,"activity change, negative = inhibition",[1],8.66% (inactive)
same,max response,[1]; [21],6.29%
same,max response,[1]; [22],18.5%
C=Cc1ccccc1,outcome,[2],inactive
same,outcome,[3],inactive
same,outcome,[4],inactive
same,outcome,[5],inactive
same,outcome,[6],inactive
same,outcome,[7],inactive
same,outcome,[8],inactive
same,outcome,[9],inactive
same,outcome,[10],inactive
same,outcome,[11],inactive
same,outcome,[12],inactive
same,outcome,[13],inactive
CN(C)Cc1ccccc1,outcome,[2],inactive
same,outcome,[3],inactive
same,outcome,[4],inactive
same,outcome,[5],inactive
same,outcome,[6],inactive
same,outcome,[7],inactive
same,outcome,[14],inactive
same,outcome,[15],inactive
same,outcome,[8],inactive
same,outcome,[9],inactive
same,outcome,[16],inactive
same,outcome,[17],inactive
same,outcome,[10],inactive
same,outcome,[11],inactive
same,outcome,[12],inactive
same,outcome,[13],inactive
NCCCC(=O)O,outcome,[18],inactive
same,outcome,[19],inactive
same,outcome,[20],inactive
same,"activity change, negative = inhibition",[1],-0.209% (inactive) and 6.45% (inactive) and 0.252% (inactive)
same,max response,[1]; [21],-9.18% and 2.91% and -17.1%
same,max response,[1]; [22],-6.14% and 11.3% and -29.6%
CCCCCCCCCCCCCCCC(=O)OC/C=C(C)/C=C/C=C(C)/C=C/C1=C(C)CCCC1(C)C,"activity change, negative = inhibition",[1],3.99% (inactive)
same,max response,[1]; [21],7.5%
same,max response,[1]; [22],14%
O=C(O)CC(O)(CC(=O)O)C(=O)O,outcome,[2],inactive
same,outcome,[3],inactive
same,outcome,[4],inactive
same,outcome,[14],inactive
same,outcome,[15],inactive
same,outcome,[8],inactive
same,outcome,[9],inactive
same,outcome,[16],inactive
same,outcome,[17],inactive
same,outcome,[11],inactive
same,outcome,[12],inactive
same,outcome,[13],inactive
same,"activity change, negative = inhibition",[1],-0.75% (inactive)
same,max response,[1]; [21],14.5%
same,max response,[1]; [22],16%
Cc1ccc(OC[C@H](O)[C@H](C)NC(C)C)c2c1CCC2,outcome,[18],inactive
same,outcome,[19],inactive
same,"activity change, negative = inhibition",[1],-0.878% (inactive)
same,max response,[1]; [21],5.72%
same,max response,[1]; [22],7.78%
COC(C)=O,outcome,[2],inactive
same,outcome,[3],inactive
same,outcome,[4],inactive
same,outcome,[5],inactive
same,outcome,[6],inactive
same,outcome,[7],inactive
same,outcome,[14],inactive
same,outcome,[15],inactive
same,outcome,[8],inactive
same,outcome,[9],inactive
same,outcome,[16],inactive
same,outcome,[17],inactive
same,outcome,[10],inactive
same,outcome,[11],inactive
same,outcome,[12],inactive
same,outcome,[13],inactive
CCCCCCCCCC(=O)O,outcome,[2],inactive
same,outcome,[3],inactive
same,outcome,[4],inactive
same,outcome,[5],inactive
same,outcome,[6],inactive
same,outcome,[7],inactive
same,outcome,[14],inactive
same,outcome,[15],inactive
same,outcome,[8],inactive
same,outcome,[9],inactive
same,outcome,[16],inactive
same,outcome,[17],inactive
same,outcome,[10],inactive
same,outcome,[11],inactive
same,outcome,[12],inactive
same,outcome,[13],inactive
CN[C@H]1CC[C@@H](c2ccc(Cl)c(Cl)c2)c2ccccc21,outcome,[18],inactive
same,outcome,[19],inactive

# From PubChem BioAssay (NCATS)
